A short description of assay [1]: qHTS assay to identify small molecule agonists of the androgen receptor (AR) signaling pathway in the presence of an antagonist - cell viability counter screen (AID 1259379). Note: series mostly up to about 92 µM; nearly all actives have a fitted effect of over 25% in size. In a few lines:
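MDA-kb2 human breast carcinoma cells (stable MMTV-luciferase, AR/GR responsive) were seeded 3,000 cells/well, pre-incubated 5 hr at 37C without CO2, then given 3.0uM nilutamide and compounds at 15 concentrations for 16 hr. Viability was read by CellTiter-Fluor fluorescence.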

Assay [2] can be described thus: qHTS assay to identify small molecule agonists of the estrogen receptor beta (ER-beta) signaling pathway - cell viability counter screen (AID 1259380). Note: nearly all actives have a fitted effect of over 30% in size. Note: potency is the fitted concentration of half-maximal effect. In short, it runs like this: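 ER-beta-UAS-bla HEK293T cells in medium with 2% charcoal-stripped FBS were preincubated 6 hr at 37C, dosed with compound in DMSO for 16 hr, then after the bla read, CellTiter-Glo was added for 30 min at room temperature; luminescence recorded.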
A general note: In qHTS, concentration-response curves come from the screen itself.

In assay [3] the target is Androgen receptor (Homo sapiens) (UniProt P10275). Put plainly: qHTS assay to identify small molecule agonists of the androgen receptor (AR) signaling pathway in the presence of an antagonist (AID 1259381; calls by dose curve; note: nearly all actives have a fitted effect of over 15% in size). In a few lines: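 MDA-kb2 human breast carcinoma cells carrying an MMTV-luciferase reporter (AR- and GR-responsive) were treated with compounds at 15 concentrations plus 3.0uM final nilutamide for 16hr at 37C without CO2; luminescence was read after ONE-Glo addition.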
Chain of Androgen receptor (Homo sapiens) (P10275 whole entry, looked up): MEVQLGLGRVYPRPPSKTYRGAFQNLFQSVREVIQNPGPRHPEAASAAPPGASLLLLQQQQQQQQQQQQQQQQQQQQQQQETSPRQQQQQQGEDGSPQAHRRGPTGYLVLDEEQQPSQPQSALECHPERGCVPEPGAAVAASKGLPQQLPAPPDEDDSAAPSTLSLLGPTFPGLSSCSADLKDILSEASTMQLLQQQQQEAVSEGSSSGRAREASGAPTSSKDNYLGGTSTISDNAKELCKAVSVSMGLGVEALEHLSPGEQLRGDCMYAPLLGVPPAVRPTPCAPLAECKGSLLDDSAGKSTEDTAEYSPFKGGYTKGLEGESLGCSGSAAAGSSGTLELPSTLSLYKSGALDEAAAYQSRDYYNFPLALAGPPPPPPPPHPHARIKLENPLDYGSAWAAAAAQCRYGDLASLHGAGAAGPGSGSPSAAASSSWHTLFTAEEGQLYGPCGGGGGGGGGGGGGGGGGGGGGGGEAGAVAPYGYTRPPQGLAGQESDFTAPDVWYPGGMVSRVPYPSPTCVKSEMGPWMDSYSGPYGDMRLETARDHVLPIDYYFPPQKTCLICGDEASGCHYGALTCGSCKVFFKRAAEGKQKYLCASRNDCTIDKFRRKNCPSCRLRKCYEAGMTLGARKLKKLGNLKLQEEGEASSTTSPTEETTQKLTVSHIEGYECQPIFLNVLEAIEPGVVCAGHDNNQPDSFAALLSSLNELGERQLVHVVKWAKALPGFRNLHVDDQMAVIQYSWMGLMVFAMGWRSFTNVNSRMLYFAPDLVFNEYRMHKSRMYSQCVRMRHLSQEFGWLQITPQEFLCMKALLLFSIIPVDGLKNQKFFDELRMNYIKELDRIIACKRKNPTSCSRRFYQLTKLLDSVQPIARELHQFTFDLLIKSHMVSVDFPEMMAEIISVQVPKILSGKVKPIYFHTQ

Assay [4] can be described thus: qHTS assay to identify small molecule antagonists of the estrogen receptor beta (ER-beta) signaling pathway - cell viability counter screen (AID 1259382).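 Note: HEK293T cells carrying ER-beta-UAS-bla reporter stimulated with estradiol; series mostly up to about 92 µM; nearly all actives have a fitted effect of over 55% in size.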 In a few lines: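 ER-beta-UAS-bla HEK293T cells (2,000/well, 2% charcoal-stripped FBS) were pre-incubated 6 hr at 37C, then given compound plus 1nM final 17-beta-estradiol for 16 hr. Viability was read in the same wells by CellTiter-Glo luminescence after 30 min at room temperature.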

Assay [5] has as its target Estrogen receptor (Homo sapiens) (UniProt P03372). Kind of assay: qHTS assay to identify small molecule agonists of the estrogen receptor alpha (ER-alpha) signaling pathway in the presence of an antagonist (AID 1259383; calls by dose curve; note: top concentration of the series differs between compounds; nearly all actives have a fitted effect of over 15% in size). In a few lines:
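VM7Luc4E2 cells (endogenous full-length ER-alpha, 4×ERE-luciferase) were precultured 5 days in phenol red-free medium with 10% charcoal-stripped FBS, given 10.0nM ICI-182,780 (final), then treated with compounds at 15 concentrations for 22hr at 37C; luminescence read with ONE-Glo.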

Assay [6] in a line: qHTS assay to identify small molecule agonists or antagonists of the thyroid stimulating hormone receptor (TSHR) signaling pathway - wild type cell line counter screen (AID 1259384; calls by dose curve). In short, it runs like this:
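Wild-type HEK293 cells were plated 18 h at 37 C/5% CO2, pin-dosed with compound plus Ro20-1724 medium, held 30 min at room temperature, then given cAMP-d2 and anti-cAMP-cryptate; fluorescence was read after 1 h. Fifteen concentrations, triplicate.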

Assay [7] has as its target Thyrotropin receptor (Homo sapiens) (UniProt P16473). Put plainly: qHTS assay to identify small molecule antagonists of the thyroid stimulating hormone receptor (TSHR) signaling pathway (AID 1259385; calls by dose curve; note: nearly all actives have a fitted effect of over 20% in size). In short, it runs like this:
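TSHR-HEK293 cells were plated and held 18 h at 37C/5% CO2, then given compound plus Ro20-1724 and stimulated with TSH at 1.5 ng/mL final. After 30 min at room temperature, cAMP was detected with cAMP-d2/anti-cAMP-cryptate (1 h) by fluorescence.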

Assay [8] in a line: qHTS assay to identify small molecule agonists of the estrogen receptor alpha (ER-alpha) signaling pathway in the presence of an antagonist - cell viability counter screen (AID 1259386).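 Note: series mostly up to about 92 µM; cells exposed to compounds for 22 h at 37 °C before the viability read; nearly all actives have a fitted effect of over 30% in size.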 In short, it runs like this:
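VM7Luc4E2 cells (endogenous full-length ER-alpha, 4×ERE-luciferase) were held 5 days in phenol red-free medium with 10% charcoal-stripped FBS, plated, then given 10.0nM ICI-182,780 and compounds at 15 concentrations for 22hr at 37C; viability read by CellTiter-Fluor fluorescence.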

Assay [9] deals with Progesterone receptor (Homo sapiens) (UniProt P06401). Kind of assay: qHTS assay to identify small molecule agonists of the progesterone receptor (PR) signaling pathway (AID 1346784; calls by dose curve; note: nearly all actives have a fitted effect of over 30% in size). In short, it runs like this: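 PR-UAS-bla HEK 293T cells carrying a UAS-driven beta-lactamase reporter were seeded in medium with 2% charcoal-stripped FBS, preincubated 6 hr at 37C, then exposed to compounds in DMSO for 16 hr; agonism was read by LiveBLAzer B/G FRET fluorescence.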
Chain of Progesterone receptor (Homo sapiens) (P06401 whole entry, looked up): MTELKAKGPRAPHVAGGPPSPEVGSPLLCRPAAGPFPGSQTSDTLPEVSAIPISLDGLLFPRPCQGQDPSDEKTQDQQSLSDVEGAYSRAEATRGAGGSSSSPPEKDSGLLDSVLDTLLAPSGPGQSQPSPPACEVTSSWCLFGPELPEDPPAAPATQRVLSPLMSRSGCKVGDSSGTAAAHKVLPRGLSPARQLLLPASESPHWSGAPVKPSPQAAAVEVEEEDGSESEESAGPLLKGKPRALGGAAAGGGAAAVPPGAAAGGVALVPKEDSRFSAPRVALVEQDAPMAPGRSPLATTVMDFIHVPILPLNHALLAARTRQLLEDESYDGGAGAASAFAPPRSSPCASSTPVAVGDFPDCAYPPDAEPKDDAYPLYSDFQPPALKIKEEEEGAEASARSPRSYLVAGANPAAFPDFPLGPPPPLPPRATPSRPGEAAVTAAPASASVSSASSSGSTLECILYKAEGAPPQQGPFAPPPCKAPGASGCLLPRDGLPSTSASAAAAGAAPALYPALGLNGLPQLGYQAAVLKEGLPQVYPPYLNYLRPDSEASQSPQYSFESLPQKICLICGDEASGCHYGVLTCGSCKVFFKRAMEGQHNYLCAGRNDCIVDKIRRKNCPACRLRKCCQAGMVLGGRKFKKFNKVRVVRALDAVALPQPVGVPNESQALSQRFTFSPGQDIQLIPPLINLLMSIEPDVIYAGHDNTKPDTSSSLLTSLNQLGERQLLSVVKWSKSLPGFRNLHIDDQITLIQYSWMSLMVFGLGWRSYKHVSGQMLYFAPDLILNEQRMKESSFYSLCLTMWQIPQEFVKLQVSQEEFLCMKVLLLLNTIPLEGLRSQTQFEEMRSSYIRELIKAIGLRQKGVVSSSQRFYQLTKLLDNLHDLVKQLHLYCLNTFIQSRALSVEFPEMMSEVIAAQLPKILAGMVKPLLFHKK

The target is the same in assay [10]. Put plainly: qHTS assay to identify small molecule antagonists of the progesterone receptor (PR) signaling pathway (AID 1346795; active = well fitted inhibition curve with a large enough effect in the signal ratio in the repeat runs, not every such curve was filed as active; the % refers to the signal ratio). In a few lines:
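PR-UAS-bla HEK293T cells carrying a UAS-driven beta-lactamase reporter were plated in medium with 2% charcoal-stripped FBS and rested 6 hr at 37C. Compounds were added with 1 nM R5020 (final) for 16 hr, then FRET substrate loaded 2 hr at room temperature.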

The nature of assay [11]: qHTS assay to identify small molecule antagonists of the progesterone receptor (PR) signaling pathway - cell viability counter screen (AID 1346798). Note: series mostly up to about 92 µM; nearly all actives have a fitted effect of over 50% in size. In a few lines: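 PR-UAS-bla HEK293T cells in medium with 2% charcoal-stripped FBS were treated with compounds plus R5020 for 16 hr at 37C. Cell viability was then read by CellTiter-Glo luminescence after 30 min at room temperature in the same wells.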

Assay [12] in a line: qHTS assay to identify small molecule agonists of the progesterone receptor (PR) signaling pathway - cell viability counter screen (AID 1346799; calls by dose curve; note: nearly all actives have a fitted effect of over 45% in size). In a few lines:
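PR-UAS-bla HEK293T cells, 3,000 per well in medium with 2% charcoal-stripped FBS, were preincubated 6 hr at 37C, then exposed to compounds for 16 hr; viability was read as CellTiter-Glo luminescence after 30 min at room temperature.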

Assay [13] can be described thus: qHTS assay to identify small molecule antagonists of the TGF-beta/Smad signaling pathway - cell viability counter screen (AID 1346824). Note: nearly all actives have a fitted effect of over 50% in size. In short, it runs like this: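 SBE-bla HEK 293T cells were plated overnight at 37 C, then given compounds in DMSO plus TGF-beta1 (added as 0.25 ng/mL solution) for 5 hr. After the bla read, CellTiter-Glo was added to the same wells and luminescence read after 30 min at room temperature.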

Assay [14] in a line: qHTS assay to identify small molecule agonists of the TGF-beta/Smad signaling pathway - cell viability counter screen (AID 1346829). Note: top concentration of the series differs between compounds; nearly all actives have a fitted effect of over 45% in size. In short, it runs like this: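 Tox21 qHTS format: SBE-bla HEK 293T cells treated with DMSO-dissolved compounds for 5 hr; CellTiter-Glo luminescence after 30 min at room temperature.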
The nature of assay [15]: qHTS assay to identify small molecule agonists of the TGF-beta/Smad signaling pathway (AID 1346859; active = well fitted activation curve with a large enough effect in the signal ratio in the repeat runs, not every such curve was filed as active; the % refers to the signal ratio; note: series mostly up to about 77 µM). In a few lines:
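HEK 293T cells stably carrying a beta-lactamase reporter driven by the Smad binding element were seeded overnight, exposed to DMSO-dissolved compounds for 5 hr at 37 C, 5% CO2, then loaded with FRET substrate for 2 hr at room temperature.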

Assay [16] deals with Thyrotropin-releasing hormone receptor (Homo sapiens) (UniProt P34981). Put plainly: qHTS assay to identify small molecule antagonists of the thyrotropin-releasing hormone receptor (TRHR) signaling pathway (AID 1346877; active = well fitted inhibition curve with a large enough effect in the repeat runs, not every such curve was filed as active; note: series mostly up to about 51 µM). In a few lines:
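TRHR-expressing HEK293 cells were seeded, cultured 18 h at 37 °C, then loaded with calcium dye for 2 h. Compounds were pre-incubated 5 min at room temperature before 1 nM TRH (final) was added, and kinetic fluorescence was recorded for 3 min.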

Assay [17] shares this target. Put plainly: qHTS assay to identify small molecule agonists of the thyrotropin-releasing hormone receptor (TRHR) signaling pathway (AID 1346891; calls by dose curve; note: series mostly up to about 58 µM). In a few lines:
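TRHR-expressing HEK293 cells were plated 18 h at 37 °C/5% CO2, loaded with calcium dye 2 h at 37 °C, then given compound in DMSO; fluorescence was read kinetically for 3 min at 1 s intervals.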

Assay [18] can be described thus: Human pregnane X receptor (PXR) small molecule agonists, qHTS cell viability counter screen (AID 1346977). Note: nearly all actives have a fitted effect of over 50% in size. In a few lines:
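PXR-Luc HepG2 cells in medium with 5% charcoal-stripped FBS were pre-incubated 5hr, then exposed to compounds for 24hr at 37C. Viability was read in the same wells by CellTiter-Fluor fluorescence, reagent added after 23hr with a 1hr incubation.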

Assay [19] in a line: Caspase-3/7 induction in HepG2 cells by small molecules, qHTS assay (AID 1346978). Note: nearly all actives have a fitted effect of over 15% in size. In a few lines:
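Wild-type HepG2 cells (2,000/well) were settled 5 h at 37 C, 5% CO2, then exposed to compounds in DMSO for 17 h. Caspase-3/7 activity was read by luminescence 30 min after adding Caspase-Glo 3/7 reagent at room temperature.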

Assay [20] in a line: Caspase-3/7 induction in CHO-K1 cells by small molecules, qHTS cell viability counter screen (AID 1346979). Note: nearly all actives have a fitted effect of over 35% in size. In short, it runs like this:
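Wild-type CHO-K1 cells were seeded at 1,500 per well, rested 5hr at 37 C, then exposed to compounds in DMSO. After 16hr, CellTiter-Fluor reagent was added and fluorescence read 1hr later as the viability measure.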

From PubChem BioAssay (Tox21) come the findings set out here.

Unmarked numbers belong to inactive results. Results filed as inconclusive are left out. Active and inactive are the calls of the source. Unless noted, calls come from the whole dose curve; as a rule, active = well fitted curve in the direction sought with a large enough effect in the repeat runs; inconclusive = weak or mixed curves; inactive = no such curve, though single readings can be large; an effect the other way counts as inactive or inconclusive.

Chain of Thyrotropin receptor (Homo sapiens) (P16473 whole entry, looked up): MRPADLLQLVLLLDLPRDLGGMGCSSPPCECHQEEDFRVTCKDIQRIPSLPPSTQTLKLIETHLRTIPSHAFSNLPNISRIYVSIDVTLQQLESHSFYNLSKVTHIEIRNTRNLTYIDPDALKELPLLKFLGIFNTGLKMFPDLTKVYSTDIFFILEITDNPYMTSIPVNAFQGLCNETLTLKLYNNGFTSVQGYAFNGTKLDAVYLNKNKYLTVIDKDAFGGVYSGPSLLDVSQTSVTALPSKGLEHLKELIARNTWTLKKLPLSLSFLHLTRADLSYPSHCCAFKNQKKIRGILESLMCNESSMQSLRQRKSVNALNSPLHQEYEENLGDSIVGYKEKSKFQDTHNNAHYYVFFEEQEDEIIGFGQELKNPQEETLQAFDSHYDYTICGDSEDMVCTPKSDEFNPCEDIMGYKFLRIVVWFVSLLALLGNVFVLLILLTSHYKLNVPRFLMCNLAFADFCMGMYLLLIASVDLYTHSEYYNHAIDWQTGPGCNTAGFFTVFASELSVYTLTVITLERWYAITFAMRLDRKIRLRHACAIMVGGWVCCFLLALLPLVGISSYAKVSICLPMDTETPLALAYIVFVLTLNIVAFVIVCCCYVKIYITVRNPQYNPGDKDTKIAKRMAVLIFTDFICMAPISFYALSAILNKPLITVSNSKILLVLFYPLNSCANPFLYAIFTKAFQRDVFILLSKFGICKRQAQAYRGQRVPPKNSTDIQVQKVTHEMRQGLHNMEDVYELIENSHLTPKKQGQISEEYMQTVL
Chain of Estrogen receptor (Homo sapiens) (P03372 whole entry, looked up): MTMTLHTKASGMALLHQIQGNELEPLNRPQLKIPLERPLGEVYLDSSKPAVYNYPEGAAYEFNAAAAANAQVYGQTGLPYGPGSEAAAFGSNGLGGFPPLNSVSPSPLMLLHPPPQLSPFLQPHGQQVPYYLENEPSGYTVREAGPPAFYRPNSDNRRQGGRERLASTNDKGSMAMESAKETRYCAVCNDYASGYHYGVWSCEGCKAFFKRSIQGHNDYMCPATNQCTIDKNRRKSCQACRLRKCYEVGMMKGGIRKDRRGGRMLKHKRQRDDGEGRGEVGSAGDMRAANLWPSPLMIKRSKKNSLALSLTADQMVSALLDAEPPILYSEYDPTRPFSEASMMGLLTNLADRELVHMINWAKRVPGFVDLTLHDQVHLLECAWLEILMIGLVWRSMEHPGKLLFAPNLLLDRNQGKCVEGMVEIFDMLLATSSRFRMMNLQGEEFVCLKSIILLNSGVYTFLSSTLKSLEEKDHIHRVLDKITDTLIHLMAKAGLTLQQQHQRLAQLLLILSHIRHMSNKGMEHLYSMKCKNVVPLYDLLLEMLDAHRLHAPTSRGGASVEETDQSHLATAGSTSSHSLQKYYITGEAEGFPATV
Chain of Thyrotropin-releasing hormone receptor (Homo sapiens) (P34981 whole entry, looked up): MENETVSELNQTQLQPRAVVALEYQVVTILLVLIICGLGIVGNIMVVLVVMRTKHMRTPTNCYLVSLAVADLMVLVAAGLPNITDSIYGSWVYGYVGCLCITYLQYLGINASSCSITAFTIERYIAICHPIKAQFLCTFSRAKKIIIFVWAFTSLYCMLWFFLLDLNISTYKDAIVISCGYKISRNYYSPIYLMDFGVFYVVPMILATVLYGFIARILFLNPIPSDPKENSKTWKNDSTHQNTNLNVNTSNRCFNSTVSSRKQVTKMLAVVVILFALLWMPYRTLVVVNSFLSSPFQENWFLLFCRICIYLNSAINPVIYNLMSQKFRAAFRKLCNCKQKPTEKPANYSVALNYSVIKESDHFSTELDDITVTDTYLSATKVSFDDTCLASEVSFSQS

As to `CCc1cccc(C)c1N(C(=O)C(=O)O)C(C)COC` (stereo unspecified), the Potency result in assay [1], in assay [2], in [3], in assay [4], in [5] and in assay [6] was “inactive” each time. Further, the Potency result in [7], in [8], in assay [10], in assay [11], in [12] and in assay [13] was “inactive” throughout. Moreover, the Potency result in assay [14], in [16], in assay [17], in assay [18], in [19] and in assay [20] was “inactive” each time. The result in assay [9] and in [15] was inactive.
As for `C=COCCCC`, the Potency entry in assay [1], in assay [2], in assay [3], in assay [4], in assay [5] and in assay [6] was “inactive” throughout. Besides, the Potency entry in assay [7], in assay [8], in assay [11], in assay [13], in assay [14] and in assay [18] was “inactive” in each case. In addition, the Potency result in assay [19] and in assay [20] was “inactive” throughout. The molecule was classed as inactive in assay [9] and in assay [15].
Regarding `CCC1(C)C(=O)N(Cl)C(=O)N1Cl` (stereo unspecified), the Potency result in [1], in [2], in assay [3], in [4], in [5] and in assay [6] was “inactive” throughout. Further, the Potency entry in assay [7], in assay [8], in assay [10], in assay [11], in [12] and in assay [14] was “inactive” in each case. Moreover, the Potency result in assay [16], in assay [17], in assay [18], in assay [19] and in assay [20] was “inactive” in each case. Further, the molecule was called inactive in [9] and in [15].
Regarding `N#Cc1ccc(C/C(=N/NC(=O)Nc2ccc(OC(F)(F)F)cc2)c2cccc(C(F)(F)F)c2)cc1`, the Potency entry in assay [1], in assay [2], in [3], in assay [4], in assay [5] and in assay [6] was “inactive” in each case. In addition, the Potency entry in [7], in assay [8], in assay [13], in assay [14], in assay [16] and in assay [17] was “inactive” each time. In addition, the Potency result in assay [18] and in assay [19] was “inactive” in each case. Moreover, the molecule was classed as inactive in assay [9] and in assay [15].
As to `Cc1ccc(C2OC[C@@H]3OC(c4ccc(C)cc4)O[C@H]([C@H](O)CO)[C@@H]3O2)cc1` (stereo partly specified), the Potency entry in assay [1], in [2], in [3], in [4], in assay [5] and in assay [6] was “inactive” in each case. In addition, the Potency result in [7], in assay [8], in assay [11], in [12], in assay [13] and in assay [14] was “inactive” each time. Besides, the Potency entry in assay [16], in assay [17], in assay [18], in assay [19] and in assay [20] was “inactive” in each case. In addition, the molecule was called inactive in [9] and in [15].
For `CC1(C)[C@H](C(=O)OCc2cccc(Oc3ccccc3)c2)[C@@H]1C=C(Cl)Cl`, the Potency entry in assay [1], in assay [2], in assay [3], in [4], in assay [5] and in assay [6] was “inactive” in each case. The Potency result in [7], in [8], in assay [10], in [11], in [13] and in assay [14] was “inactive” each time. Moreover, the Potency entry in assay [16], in assay [17], in assay [18], in assay [19] and in assay [20] was “inactive” throughout. Besides, the molecule was called inactive in assay [9] and in [15].
As for `O=C1c2ccccc2C(=O)c2c(Cl)cccc21`, the Potency result in assay [1], in assay [3], in assay [4], in assay [5], in assay [6] and in assay [7] was “inactive” each time. The Potency entry in [8], in assay [11], in assay [12], in [13], in assay [16] and in assay [17] was “inactive” throughout. Also, the Potency entry in assay [18] and in [19] was “inactive” throughout. The Potency in assay [2] is 32.4 µM (active). Besides, the result in [9] and in [15] was inactive.
